Screening data deposited in PubChem BioAssay by National Center for Advancing Translational Sciences (NCATS).
A selection: hits, their analogues and other compounds. The true share with any hit is near 2.8%.
Six1-Eya2 blk = inhibitors of human Six1/Eya2 interaction; AlphaScreen GST-Six1/His-Eya2 binding, biochemical; stronger effect = lower value; activity change, % (concentration not given with the values); 360,000 tested, 0.56% active; AID 651725; in the data active = activity change below about -65%; inconclusive = mostly about -30% to -63%; note: % is set by controls: 0 for no effect and ±100 for the full control effect
Target sequence (O00167 whole entry, looked up): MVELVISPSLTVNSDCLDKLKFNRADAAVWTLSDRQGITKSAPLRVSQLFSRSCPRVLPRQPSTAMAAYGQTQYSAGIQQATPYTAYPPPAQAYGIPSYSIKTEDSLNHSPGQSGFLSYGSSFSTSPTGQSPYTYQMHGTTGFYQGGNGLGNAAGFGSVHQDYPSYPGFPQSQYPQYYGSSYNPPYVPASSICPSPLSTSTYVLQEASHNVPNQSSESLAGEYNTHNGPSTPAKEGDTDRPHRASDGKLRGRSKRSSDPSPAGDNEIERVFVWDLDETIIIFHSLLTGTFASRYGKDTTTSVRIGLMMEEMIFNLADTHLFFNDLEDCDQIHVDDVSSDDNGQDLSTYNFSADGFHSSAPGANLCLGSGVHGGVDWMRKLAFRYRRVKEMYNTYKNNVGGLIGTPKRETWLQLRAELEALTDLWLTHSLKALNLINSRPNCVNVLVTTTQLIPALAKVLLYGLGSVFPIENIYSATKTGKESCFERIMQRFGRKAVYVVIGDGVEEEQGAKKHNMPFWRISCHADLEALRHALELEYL
Target sequence (Q15475 whole entry, looked up): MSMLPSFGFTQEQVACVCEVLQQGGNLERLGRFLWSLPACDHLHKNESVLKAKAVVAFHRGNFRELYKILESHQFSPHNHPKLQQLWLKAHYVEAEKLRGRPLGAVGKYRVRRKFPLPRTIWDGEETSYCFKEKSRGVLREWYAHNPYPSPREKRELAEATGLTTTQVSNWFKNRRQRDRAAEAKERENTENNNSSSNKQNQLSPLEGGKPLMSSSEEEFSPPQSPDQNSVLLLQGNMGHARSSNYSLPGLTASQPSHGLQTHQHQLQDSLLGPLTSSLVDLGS
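Compounds are tested against tagged Six1 and Eya2 proteins bridged by glutathione donor and nickel acceptor beads; after a one-hour incubation at 37 °C without light, AlphaScreen emission is recorded.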
TGFb SMAD3 inh = TGF-b pathway inhibition; HepG2 CAGA-GFP TGF-b/SMAD3 reporter, GFP fluorescence, 18 h; TGF-beta stimulated, 500 pg/mL final; Potency, µM (top dose mostly 46.1 µM), without a hit: top-dose activity, negative = inhibition, actives largely listed as inhibitors; 410,000 tested, 1.2% active; AID 588855; note: potency is the fitted concentration of half-maximal effect; % is set by controls: 0 for no effect and ±100 for the full control effect; nearly all actives have a fitted effect of over 65% in size
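TGF-beta reporter screen: HEPG2 CAGA-GFP, 1% FBS, 500 pg/mL TGF-beta final, 18 h; per-cell GFP summed per well; curves fitted and categorized by class.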
ATXN2 expr inh = reduces ATXN2 reporter expression in HEK-293 cells. HEK-293 ATXN2-luciferase reporter, luminescence, 24 h. 360,000 tested, 0.72% active. Potency, µM (titrated, usually from 57 µM), without a hit: at the top dose activity change, negative = inhibition, usual class: inhibitors; note: potency is the fitted concentration of half-maximal effect; % is set by controls: 0 for no effect and ±100 for the full control effect; nearly all actives have a fitted effect of over 55% in size
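ATXN2-luciferase reporter cells (luciferase flanked by upstream and downstream ATXN2 gene portions) were treated 24 h at 37 °C with compounds at up to 57 uM. SteadyGlo luminescence gave expression; GF-AFC fluorescence gave viability.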
CtBP-E1A blk = CtBP/E1A binding inhibition | AlphaScreen GST-E1A/His-CtBP binding, 1536-well; stronger effect = lower value | activity change, % (concentration not given with the values) | AID 651724 | 340,000 tested, 0.49% active; in the data active = activity change below about -65%; inconclusive = mostly about -30% to -63%; note: % is set by controls: 0 for no effect and ±100 for the full control effect
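In 5 uL wells, 23 nL compound meets equimolar GST-E1A and His-CtBP (5X stock 125 nM each) for 2 h, 37 °C. Beads (5X, 50 ug/mL) then 1 h, 37 °C, dark.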
ATXN viability = cell viability loss in ATXN counter-screen; S2 cells (HEK-293 line with an ATXN2-luciferase reporter) viability, CellTiter-Fluor protease fluorescence, 24 h; Potency, µM (highest dose often 56.7 µM), hits mostly cytotoxic; 400,000 tested, 0.49% active; note: potency is the fitted concentration of half-maximal effect; nearly all actives have a fitted effect of over 40% in size
HepG2 tox = counter-screen for TGF-b inhibitors: cytotoxicity in HepG2 cells | HepG2 CAGA-GFP viability, ATP luminescence, 18 h | Potency, µM (titrated, usually from 46.1 µM), inactives show top-dose activity change, negative = cytotoxicity, actives largely listed as cytotoxic | 410,000 tested, 0.76% active; note: potency is the fitted concentration of half-maximal effect
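CellTiter-Glo luminescence gave cytotoxicity after 18 hours at 37 degrees C. The cells were HepG2 CAGA-GFP in 1% FBS DMEM, stimulated with 500 pg/mL TGF-beta after compound addition. %Activity was normalised to no-cell wells (complete cell-killing) and DMSO (no toxicity), and curves were fitted and classified.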
* = called active by the depositor; i = inactive; ? = inconclusive; / = no result shown; ! = a repeat was not active. Unless noted, calls come from the whole dose curve; as a rule, active = well fitted curve in the direction sought with a large enough effect; inconclusive = small, poorly fitted or top-dose-only effect, or another doubt; inactive = no such curve, though single readings can be large; an effect the other way counts as inactive or inconclusive.

SMILES	Six1-Eya2 blk	TGFb SMAD3 inh	ATXN2 expr inh	CtBP-E1A blk	ATXN viability	HepG2 tox
FC(F)(F)c1cccc(NC(=S)N(CCCN2CCCC2)Cc2cccn2Cc2ccc(Cl)cc2)c1	-13	?	16µM*	-10	28µM*	13µM*
CC(=O)C[C@H]1c2cc(C(F)(F)F)ccc2S(=O)(=O)N1C1CCCCC1	-1	11µM*	-5%	6	i	-16%
CC1CCCCN1CCCNC(=O)Cn1ncc2c3ccccc3n(Cc3ccccc3)c2c1=O (stereo not drawn)	/	-3%	-12%	/	?	-12%
CCOc1ccc2c(c1)c(N=NC(N)=S)c(O)n2C	?	-4%	-33%	?	i	-20%
CCN(CCN(C)C)C(=O)C1CCN(S(=O)(=O)c2c(C)noc2/C=C/c2ccccc2F)CC1	22	?	/	/	?	16µM*!
C#CCN(C[C@@H]1[C@@H](OC(=O)NCc2ccco2)[C@@H](OC(=O)NCc2ccco2)Cn2c(=O)ccc(=O)n21)S(=O)(=O)c1ccc(C)cc1	3	?	14µM*	0	25µM*	-34%
CCOC(=O)N1CCN(Cc2ccccc2Cl)CC1	8	5%	1%	6	i	0%
Cc1ccc(C(=O)N/N=C/c2ccc(-c3cccc(Cl)c3)o2)cn1	-27	?	-30%	-1	i	-12%
OC(c1ccc(Cl)cc1)c1ncc(-c2cccc(C(F)(F)F)c2)[nH]1 (stereo not drawn)	5	?	?	8	i	10µM*
Cc1noc(NS(=O)(=O)c2ccc(NC(=O)CSc3nnc4c(n3)[nH]c3ccccc34)cc2)c1C	-88*	31%	7%	-90*	i	29%
CC(C)C[C@H]1CN([C@@H](Cc2ccccc2)CN2CCCC2CN2C(=S)NC[C@@H]2Cc2ccccc2)C(=S)N1CC1CCCCC1 (stereo partly drawn)	-3	/	0%	-7	?	/
COc1ccccc1Cn1c(CNS(=O)(=O)c2ccc(CC(C)C)cc2)nc2cccnc21	/	13µM*	/	/	/	-25%
COc1ccc(OCC(O)CNCCOc2ccccc2OC)c(C(C)(C)C)c1 (stereo not drawn)	-26	13µM*	/	/	/	-117%
O=C1N/C(=N/N=C/c2ccccc2O)SC1Cc1ccc(F)cc1 (stereo not drawn)	3	?	8.9µM*	5	?	-29%
Cc1oc(-c2cccc(Cl)c2)nc1Cn1c(SCc2ccc(F)cc2)nc2cccnc21	/	-22%	/	/	/	-31%
O=C(Cc1ccccc1F)Nc1nc(-c2ccc(F)c(F)c2)cs1	1	?	-30%	15	i	-36%
C#CCOCCOCCOCCNc1nc(N2CCN(C(=O)CCCCCCCCCCNC(=O)[C@H]([C@@H](C)CC)n3cc(CCCCCN)nn3)CC2)nc(N2CCN(C(=O)CCCCCCCCCCNC(=O)[C@H](CO)n3cc(CCCCCN)nn3)CC2)n1	-12	?	?	-15	22µM*	14µM*
CC(C)(O)[C@H]1CC[C@@](C)([C@H]2[C@@H](O)C[C@@]3(C)[C@@H]4C[C@H](O[C@@H]5O[C@H](CO)[C@@H](O)[C@H](O)[C@@H]5O)[C@H]5C(C)(C)[C@@H](O[C@@H]6OC[C@@H](O)[C@H](O)[C@@H]6O)CC[C@@]56C[C@@]46CC[C@]23C)O1	/	/	10%	/	/	/
CCN1CCc2c(C#N)c(N3CCCCC3)nc(NCc3ccccc3)c2C1	-21	22µM*	-31%	-18	?	13µM*
CN(C)CCCN(C(=O)c1cc2cc([N+](=O)[O-])ccc2s1)c1nc2cc3c(cc2s1)OCCO3	-18	?	?	?	20µM*	-98%
Cc1occc1C(=O)N/N=C/c1ccc(OCc2ccccc2)cc1	-4	?	26%	-1	i	-34%
Cc1nnc(N2CCCC(C(=O)Nc3cccc(C(F)(F)F)c3)C2)c2nn(-c3ccccc3)c(C)c12 (stereo not drawn)	/	?	-20%	/	16µM*	-83%
O=C(NC(c1ccc(F)cc1)c1ccc2ccccc2n1)C1CCN(Cc2cccc(C(F)(F)F)c2)CC1 (stereo not drawn)	-10	?	?	-9	?	-54%
O=C(Nc1ccc(Oc2ccnc3[nH]ccc23)c(F)c1)c1cccn(-c2ccc(F)cc2)c1=O	/	/	-19%	/	/	/
COc1ccc2c(c1)-c1nc(-n3ncc(C(=O)N(C)CCO)c3C3CC3)ncc1CC2	/	/	/	/	i	/
